Reference: PubChem BioAssay (NCI)
This is part of a sample that, as a whole, favours compounds with a hit. Of some 79,000 tested, about 15% had one in any assay. A number with no mark means an inactive call. The source made the active and inactive calls. No stated cut-off is given here; in the data, active means growth inhibition above about 70%; inactive means the rest.

How the values were obtained:
[1] = NCI Yeast Anticancer Drug Screen. Data for the rad50 strain (AID 155);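 further: 0% = growth of vehicle-only cultures of the same strain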; details: S. cerevisiae rad50 strain growth inhibition, hits give high values
Outline: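 A DNA repair-deficient yeast mutant serves as the test organism; compound-induced growth inhibition is calculated against vehicle-treated cells.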

[2] = NCI Yeast Anticancer Drug Screen. Data for the mec2-1 strain (AID 157); details: S. cerevisiae mec2-1 strain, hits give high values
Outline: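 Mutant yeast (mec2-1) grown with compound; growth inhibition relative to vehicle control reported.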

[3] = NCI Yeast Anticancer Drug Screen. Data for the sgs1 mgt1 strain (AID 161);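 further: 0% = growth of cultures given vehicle only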; details: S. cerevisiae sgs1 mgt1 strain, hits give high values
Outline: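 Percent growth inhibition was derived by comparing compound-exposed mutant yeast with vehicle-exposed cultures. The strain carries alterations in DNA damage repair.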

[4] = NCI Yeast Anticancer Drug Screen. Data for the cln2 rad14 strain (AID 165);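 further: 0% = growth equal to vehicle treated cultures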; details: S. cerevisiae cln2 rad14 strain, hits give high values
Outline: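 Readout is yeast growth inhibition versus vehicle-treated controls, using a strain with cln2 and rad14 alterations exposed to compound.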

[5] = NCI Yeast Anticancer Drug Screen. Data for the bub3 strain (AID 167); details: S. cerevisiae bub3 mutant strain, hits give high values
Outline: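 Inhibition values come from growth of compound-treated mutant yeast normalised to vehicle-treated controls.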

[6] = NCI Yeast Anticancer Drug Screen. Data for the mlh1 rad18 strain (AID 175); details: S. cerevisiae mlh1 rad18 strain growth inhibition, hits give high values
Outline: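 Genetically defined yeast (DNA repair-deficient) exposed to compounds; growth inhibition determined relative to vehicle.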

[7] = at 5.0 µM (retest, dose inferred, filed as 0.5)
[8] = at 50.0 µM (retest, dose inferred, filed as 5.0)

SMILES | growth inhibition [1, 7] | growth inhibition [1, 8] | growth inhibition ([1]; at 50.0 µM) | growth inhibition [2, 7] | growth inhibition [2, 8] | growth inhibition ([2]; at 50.0 µM) | growth inhibition [3, 7] [%] | growth inhibition [3, 8] | growth inhibition ([3]; at 50.0 µM) | growth inhibition [4, 7] [%] | growth inhibition [4, 8] | growth inhibition ([4]; at 50.0 µM) | growth inhibition [5, 7] | growth inhibition [5, 8] | growth inhibition ([5]; at 50.0 µM) | growth inhibition [6, 7] | growth inhibition [6, 8] | growth inhibition ([6]; at 50.0 µM)
Cc1ccc(N2CC3CC4(C)C=CC3(C2)O4)cc1 (stereo not given) | 6% | 8% | 76% (active) | -9% | 1% | 49.7% | 10 | 22% | 79.8% (active) | -22 | 10% | -6.65% | 13% | -3% | 89.5% (active) | 30% | -1% | 50.8%
COC(C)(C)[C@@H]1CCCN1C1=C(C)C(=O)OC1 | 97% (active) | 99% (active) | 46.6% | 85% (active) | 99% (active) | 69.3% | 61 | 99% (active) | 78.5% (active) | 43 | 99% (active) | 24.6% | 89% (active) | 99% (active) | 46.6% | 90% (active) | 99% (active) | 75.8% (active)
O=C1CCCCO1 | 1% | 3% | -15.8% | -1% | -3% | -19.4% | 0 | -4% | -27.1% | 3 | -2% | 19.4% | -1% | -3% | -43.3% | 0% | 1% | -4.85%
CCN(CC)CCCCCCNc1cc(C)cc2cccnc12 | 7% | 59% | 65.9% | 7% | 61% | 19.9% | 20 | 81% (active) | 74% (active) | 9 | 52% | 72.8% (active) | 14% | 76% (active) | 18.9% | 10% | 74% (active) | 59.6%
C=Cc1cc(O)cc2c1-c1ccc(O)c(C)c1CC2 | 10% | 99% (active) | 99.7% (active) | -22% | 100% (active) | 99.8% (active) | -1 | 99% (active) | 99.8% (active) | -3 | 99% (active) | 99.6% (active) | 10% | 99% (active) | 99.5% (active) | -5% | 99% (active) | 99.7% (active)
COc1cc(/C=C/C(=O)c2ccc3ccccc3c2)cc(OC)c1OC | 38% | 40% | 7.75% | 49% | 44% | 11.3% | 1 | 45% | 34.4% | 22 | 14% | -5.35% | 22% | 27% | 41.9% | 37% | 44% | 22.6%
O=C(CC(C[N+](=O)[O-])c1ccc2c(c1)OCO2)c1ccccc1 (stereo not given) | 0% | -3% | -12.5% | 9% | 17% | 17.1% | -1 | -50% | 33.9% | 4 | 16% | 4.65% | 18% | 45% | 88.2% (active) | -4% | 9% | 45.1%
O=Cc1ccc2c(c1)CC1(C2)Cc2ccc3c(c2C1)CCC3 (stereo not given) | -1% | 68% | 92.9% (active) | 0% | 78% (active) | 89.3% (active) | 14 | 81% (active) | 87.6% (active) | -2 | 41% | 73% (active) | -1% | 74% (active) | 91.5% (active) | 1% | 74% (active) | 84.8% (active)
CC(C)(C)N1OC2(c3ccccc3)OC3N(C(C)(C)C)OC4(c5ccccc5)OC1C2(c1ccccc1)C34c1ccccc1 (stereo not given) | -4% | 99% (active) | 93.7% (active) | -2% | 100% (active) | 97.9% (active) | -5 | 99% (active) | 72% (active) | 4 | 99% (active) | 98% (active) | 1% | 99% (active) | 99.2% (active) | 0% | 99% (active) | 96% (active)
COc1ccc2c(ccc[n+]2CC(=O)c2ccc(-c3ccccc3)cc2)c1 | -24% | 5% | 13.1% | -5% | -1% | 14.8% | -20 | 24% | 2.75% | -2 | 5% | -12.8% | 3% | 8% | -2.75% | -3% | 12% | 40%
